Data as given in the supplement of paper PMC10849652.
The full data set covers some 7,900 targets. This sample favours those with a hit. About 0.6% of all pairs of compound and target were hits. Unmarked numbers belong to inactive results.

Legend:
Test in all cases: log2 fold change, soluble protein after heating vs DMSO (PISA); higher = thermal stabilisation; K562 cells, 10 uM, 30 min; active = over 0.2 and 3.5 SD of the protein, either way, in both replicates (recomputed)
[1] = compound: C#Cc1cccc(Nc2ncnc3cc(OCCOC)c(OCCOC)cc23)c1 [erlotinib]
Method in brief: (§1)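 Thermal stability values are relative to control samples and come from duplicates. They are expressed as log2 fold changes. For measurement, K562 cells (2×10^6 cells/mL) received 10 μM compound for 30 min, and aliquots were heated for 3 min over 48°C-58°C, pooled, and extracted at 4°C in PBS with 0.5% NP-40. Soluble protein, the supernatant after 21,000xg for 90 min, was quantified by TMTpro 16plex LC-MS/MS with equalised channel sums.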

[2] = compound: C/C(=N\NC(=O)C1=CC(=CC=C1)S(=O)(=O)N2CCOCC2)/C3=C(C=CC(=C3)Cl)O
Method in brief: as §1

[3] = compound: C1=CC(=C(C=C1Cl)C2=NC3=NC=CN=C3C(=N2)NC4=CC=NC=C4)F
Method in brief: as §1

[4] = compound: C1=CC(=CC=C1C2=NC3=C(N2)C=C(C=C3)C(=O)N)OC4=CC=C(C=C4)Cl
Method in brief: as §1

[5] = compound: C1=CC2=C(C=CC(=C2)/C=C\3/C(=O)NC(=NCC4=CC=CS4)S3)N=C1
Method in brief: as §1

[6] = compound: C1=CC2=NC=CN=C2C=C1/C=C/3\C(=O)NC(=O)S3
Method in brief: as §1

[7] = compound: C1=CC=C(C=C1)C2=NC(=C(N2)C3=CC=NC=C3)C4=CC(=C(C=C4)Cl)O
Method in brief: as §1

[8] = compound: C1=CC=C2C(=C1)C3=NNC4=CC=CC(=C43)C2=O
Method in brief: as §1

[9] = compound: C1CCN(C1)C(=O)NC2=CC=CC(=C2)NC3=NC=C(C(=N3)NCCC4=CN=CN4)Br
Method in brief: as §1

[10] = compound: C1CN(CCC1(CC2=CC=C(C=C2)Cl)N)C3=NC=NC4=C3C=CN4
Method in brief: as §1

Chain of UniProt Q96GS6 (Q96GS6 whole entry, looked up): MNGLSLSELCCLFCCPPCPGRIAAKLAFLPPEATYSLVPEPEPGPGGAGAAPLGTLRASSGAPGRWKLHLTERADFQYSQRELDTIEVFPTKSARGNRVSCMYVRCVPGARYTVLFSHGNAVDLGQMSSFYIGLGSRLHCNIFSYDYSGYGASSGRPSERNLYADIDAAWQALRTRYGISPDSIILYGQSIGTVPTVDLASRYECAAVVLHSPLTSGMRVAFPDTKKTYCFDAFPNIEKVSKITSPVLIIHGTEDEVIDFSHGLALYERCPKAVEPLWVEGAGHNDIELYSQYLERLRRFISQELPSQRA
Chain of UniProt P11310 (P11310 whole entry, looked up): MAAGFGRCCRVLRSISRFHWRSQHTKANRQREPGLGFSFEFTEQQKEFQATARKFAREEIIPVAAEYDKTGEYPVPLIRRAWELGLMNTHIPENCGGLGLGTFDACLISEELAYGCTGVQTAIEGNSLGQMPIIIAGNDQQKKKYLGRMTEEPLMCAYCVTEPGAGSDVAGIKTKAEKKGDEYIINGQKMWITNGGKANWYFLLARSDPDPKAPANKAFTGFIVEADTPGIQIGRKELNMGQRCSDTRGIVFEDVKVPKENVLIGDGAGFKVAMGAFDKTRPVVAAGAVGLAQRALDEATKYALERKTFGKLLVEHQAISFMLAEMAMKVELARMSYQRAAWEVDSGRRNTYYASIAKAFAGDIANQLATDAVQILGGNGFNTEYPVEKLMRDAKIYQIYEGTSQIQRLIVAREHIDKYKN
Chain of UniProt P55008 (P55008 whole entry, looked up): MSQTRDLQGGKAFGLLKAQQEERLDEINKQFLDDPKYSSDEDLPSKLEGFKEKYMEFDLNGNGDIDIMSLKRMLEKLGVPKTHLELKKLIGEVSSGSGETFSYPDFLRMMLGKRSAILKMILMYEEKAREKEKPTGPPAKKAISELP
Chain of UniProt P11766 (P11766 whole entry, looked up): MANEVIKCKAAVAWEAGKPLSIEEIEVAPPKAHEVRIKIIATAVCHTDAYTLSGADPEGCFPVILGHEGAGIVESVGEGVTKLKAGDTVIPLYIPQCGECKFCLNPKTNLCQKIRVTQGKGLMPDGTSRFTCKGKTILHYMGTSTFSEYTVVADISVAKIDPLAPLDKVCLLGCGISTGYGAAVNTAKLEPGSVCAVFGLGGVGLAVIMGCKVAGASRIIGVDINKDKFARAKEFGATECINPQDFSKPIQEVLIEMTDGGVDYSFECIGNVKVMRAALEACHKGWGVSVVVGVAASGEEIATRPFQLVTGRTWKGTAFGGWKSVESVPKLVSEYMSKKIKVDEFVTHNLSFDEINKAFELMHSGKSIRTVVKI
Chain of UniProt Q9UKG1 (Q9UKG1 whole entry, looked up): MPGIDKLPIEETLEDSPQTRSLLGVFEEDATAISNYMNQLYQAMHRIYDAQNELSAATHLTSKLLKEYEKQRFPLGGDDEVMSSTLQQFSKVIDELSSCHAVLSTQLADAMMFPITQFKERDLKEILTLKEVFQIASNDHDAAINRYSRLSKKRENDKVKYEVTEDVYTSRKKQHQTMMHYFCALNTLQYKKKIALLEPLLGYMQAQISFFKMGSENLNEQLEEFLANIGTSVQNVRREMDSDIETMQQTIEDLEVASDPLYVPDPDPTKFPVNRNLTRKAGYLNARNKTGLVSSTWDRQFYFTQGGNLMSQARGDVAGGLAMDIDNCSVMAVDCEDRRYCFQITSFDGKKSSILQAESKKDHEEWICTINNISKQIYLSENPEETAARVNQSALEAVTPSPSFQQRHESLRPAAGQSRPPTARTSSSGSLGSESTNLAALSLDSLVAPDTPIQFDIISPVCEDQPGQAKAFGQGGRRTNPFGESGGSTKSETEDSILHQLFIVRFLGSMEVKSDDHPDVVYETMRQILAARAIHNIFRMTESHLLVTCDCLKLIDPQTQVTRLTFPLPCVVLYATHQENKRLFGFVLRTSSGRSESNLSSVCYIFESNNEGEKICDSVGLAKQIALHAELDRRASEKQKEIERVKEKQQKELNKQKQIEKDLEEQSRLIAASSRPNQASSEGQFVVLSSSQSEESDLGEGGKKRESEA
Chain of UniProt Q8TDN6 (Q8TDN6 whole entry, looked up): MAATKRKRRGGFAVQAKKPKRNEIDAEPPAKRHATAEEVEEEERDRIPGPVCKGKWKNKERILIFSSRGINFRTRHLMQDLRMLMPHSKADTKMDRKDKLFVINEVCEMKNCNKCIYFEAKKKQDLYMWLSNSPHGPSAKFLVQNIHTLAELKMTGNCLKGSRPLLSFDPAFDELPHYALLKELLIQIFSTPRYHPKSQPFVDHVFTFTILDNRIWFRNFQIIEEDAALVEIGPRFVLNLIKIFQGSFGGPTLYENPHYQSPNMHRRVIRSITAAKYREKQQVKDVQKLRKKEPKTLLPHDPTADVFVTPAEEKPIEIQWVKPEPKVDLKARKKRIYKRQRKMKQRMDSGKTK
Chain of UniProt P55196 (P55196 whole entry, looked up): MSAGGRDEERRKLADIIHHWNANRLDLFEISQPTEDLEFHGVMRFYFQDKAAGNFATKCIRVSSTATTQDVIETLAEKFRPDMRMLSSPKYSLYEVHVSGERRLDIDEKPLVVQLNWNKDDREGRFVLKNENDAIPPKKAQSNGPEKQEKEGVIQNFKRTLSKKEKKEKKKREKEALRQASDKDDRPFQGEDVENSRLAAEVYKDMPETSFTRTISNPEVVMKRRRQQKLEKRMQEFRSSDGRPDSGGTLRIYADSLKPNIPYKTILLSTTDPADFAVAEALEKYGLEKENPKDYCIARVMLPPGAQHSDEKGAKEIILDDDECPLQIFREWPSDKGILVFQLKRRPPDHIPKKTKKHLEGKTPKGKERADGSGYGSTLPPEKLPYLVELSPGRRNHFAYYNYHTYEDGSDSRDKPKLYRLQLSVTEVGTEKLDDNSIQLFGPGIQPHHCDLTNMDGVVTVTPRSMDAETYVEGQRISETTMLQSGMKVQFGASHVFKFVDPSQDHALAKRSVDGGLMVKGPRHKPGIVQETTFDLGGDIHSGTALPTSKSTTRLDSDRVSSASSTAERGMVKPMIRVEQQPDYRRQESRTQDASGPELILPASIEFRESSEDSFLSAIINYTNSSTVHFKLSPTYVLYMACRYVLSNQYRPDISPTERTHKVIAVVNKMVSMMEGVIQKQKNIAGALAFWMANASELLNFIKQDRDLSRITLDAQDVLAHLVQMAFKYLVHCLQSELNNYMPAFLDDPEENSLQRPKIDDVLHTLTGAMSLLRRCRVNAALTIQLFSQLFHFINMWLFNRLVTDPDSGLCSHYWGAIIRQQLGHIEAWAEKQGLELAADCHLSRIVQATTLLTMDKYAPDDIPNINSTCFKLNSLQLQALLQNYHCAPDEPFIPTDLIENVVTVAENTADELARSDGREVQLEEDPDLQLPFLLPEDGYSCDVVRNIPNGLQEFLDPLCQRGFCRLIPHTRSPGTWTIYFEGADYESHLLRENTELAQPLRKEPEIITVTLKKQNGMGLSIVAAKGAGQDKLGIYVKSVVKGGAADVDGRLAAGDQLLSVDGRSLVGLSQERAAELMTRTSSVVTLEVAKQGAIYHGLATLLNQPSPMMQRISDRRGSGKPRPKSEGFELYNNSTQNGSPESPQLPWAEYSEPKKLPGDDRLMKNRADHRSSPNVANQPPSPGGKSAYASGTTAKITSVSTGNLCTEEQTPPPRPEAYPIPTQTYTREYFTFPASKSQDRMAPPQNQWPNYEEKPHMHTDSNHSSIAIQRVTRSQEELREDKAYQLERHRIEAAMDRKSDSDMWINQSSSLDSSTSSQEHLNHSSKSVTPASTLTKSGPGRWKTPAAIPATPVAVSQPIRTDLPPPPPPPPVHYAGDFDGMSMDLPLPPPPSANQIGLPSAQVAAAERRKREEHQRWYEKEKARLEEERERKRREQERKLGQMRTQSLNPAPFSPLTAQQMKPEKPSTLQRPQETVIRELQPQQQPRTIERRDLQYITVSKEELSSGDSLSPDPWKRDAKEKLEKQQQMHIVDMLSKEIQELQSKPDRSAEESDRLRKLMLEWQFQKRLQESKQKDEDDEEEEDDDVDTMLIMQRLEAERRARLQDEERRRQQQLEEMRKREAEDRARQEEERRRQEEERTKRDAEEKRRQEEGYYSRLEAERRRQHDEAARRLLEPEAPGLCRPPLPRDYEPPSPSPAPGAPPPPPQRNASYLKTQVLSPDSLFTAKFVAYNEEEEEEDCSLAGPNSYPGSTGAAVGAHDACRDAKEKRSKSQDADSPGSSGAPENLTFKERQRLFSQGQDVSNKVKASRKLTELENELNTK
Chain of UniProt Q9NUQ2 (Q9NUQ2 whole entry, looked up): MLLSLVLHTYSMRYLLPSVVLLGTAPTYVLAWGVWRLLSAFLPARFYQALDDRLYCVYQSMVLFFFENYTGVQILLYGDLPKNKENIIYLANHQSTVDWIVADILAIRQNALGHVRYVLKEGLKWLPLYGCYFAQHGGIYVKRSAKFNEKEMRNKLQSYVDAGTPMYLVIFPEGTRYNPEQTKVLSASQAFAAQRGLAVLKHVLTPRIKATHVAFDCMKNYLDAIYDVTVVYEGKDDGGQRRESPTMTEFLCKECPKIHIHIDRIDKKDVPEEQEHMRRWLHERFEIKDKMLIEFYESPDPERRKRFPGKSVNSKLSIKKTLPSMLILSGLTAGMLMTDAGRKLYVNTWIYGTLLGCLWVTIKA
Chain of UniProt P18085 (P18085 whole entry, looked up): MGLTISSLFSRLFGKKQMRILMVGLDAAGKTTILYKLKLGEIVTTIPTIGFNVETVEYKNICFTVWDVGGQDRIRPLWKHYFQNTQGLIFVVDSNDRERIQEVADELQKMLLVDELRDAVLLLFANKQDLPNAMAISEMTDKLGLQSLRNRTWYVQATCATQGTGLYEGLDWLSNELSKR
Chain of UniProt Q8N6D5 (Q8N6D5 whole entry, looked up): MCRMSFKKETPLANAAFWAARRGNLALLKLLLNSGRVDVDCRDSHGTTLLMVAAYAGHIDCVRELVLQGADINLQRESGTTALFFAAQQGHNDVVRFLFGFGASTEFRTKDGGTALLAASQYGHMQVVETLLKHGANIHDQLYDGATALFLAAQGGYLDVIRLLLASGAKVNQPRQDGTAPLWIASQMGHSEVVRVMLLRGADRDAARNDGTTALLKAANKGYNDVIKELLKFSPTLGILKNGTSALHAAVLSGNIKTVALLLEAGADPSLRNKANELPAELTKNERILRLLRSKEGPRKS

| Target | log2 fold change [1] | log2 fold change [2] | log2 fold change [3] | log2 fold change [4] | log2 fold change [5] | log2 fold change [6] | log2 fold change [7] | log2 fold change [8] | log2 fold change [9] | log2 fold change [10] |
| --- | --- | --- | --- | --- | --- | --- | --- | --- | --- | --- |
| AIF1 (UniProt P55008) | 0.155 | -0.02 | 0.09 | 0.08 | -0.051 | 0.093 | 0.058 | -0.126 |  |  |
| BRAP (UniProt Q7Z569) | 0.114 | 0.09 | 0.022 | 0.012 | 0.001 | 0.032 | 0.172 | -0.023 | -0.07 | -0.059 |
| BAIAP2 (UniProt Q9UQB8) | 0.033 | 0.089 | 0.012 | -0.008 | 0.018 | 0.017 | 0.014 | -0.063 | -0.101 | -0.016 |
| BCCIP isoform 2 (UniProt Q9P287) | -0.1 | 0.023 | 0.027 | 0.026 | -0.025 | 0.003 | 0.012 | -0.007 | -0.002 | 0.066 |
| ADH5 (UniProt P11766) | -0.012 | 0.034 | 0.05 | -0.016 | 0.001 | 0.007 | -0.039 | 0.002 | 0.004 | 0.037 |
| ASNS (UniProt P08243) | 0.006 | 0.004 | 0.053 | -0.015 | 0.012 | -0.011 | 0.034 | -0.008 | 0.002 | 0.02 |
| ANKRD29 (UniProt Q8N6D5) | 0.243 | -0.445 (active) | 0.083 | -0.021 | 0.223 | -0.015 | -0.046 | 0.098 | -0.025 | 0.096 |
| ADPRHL2 (UniProt Q9NX46) | 0.03 | 0.024 | 0.122 | 0.048 | 0.043 | 0.006 | 0.019 | 0.049 | 0.003 | -0.165 |
| ACTBL2 (UniProt Q562R1) | -0.247 | -0.805 | 0.093 | 0.025 | -0.419 | -0.215 | 0.047 | 0.147 |  |  |
| AUP1 (UniProt Q9Y679) | 0.018 | 0.055 | 0.068 | 0.049 | 0.006 | 0.055 | 0.078 | 0.004 | -0.031 | -0.018 |
| APOBEC3G (UniProt Q9HC16) | -0.087 | 0.027 | -0.124 | 0.047 | -0.005 | 0.056 | -0.056 | 0.109 | 0.181 | -0.362 |
| BRIX1 (UniProt Q8TDN6) | -0.093 | -0.05 | -0.415 | -0.089 | 0.003 | 0.046 | -0.046 | -0.167 | 0.017 | -0.387 |
| ALKBH4 (UniProt Q9NXW9) | 0.067 | 0.084 | 0.018 | 0.078 | 0.106 | -0.129 | 0.032 | -0.006 | -0.074 | 0.091 |
| ACSL5 isoform 3 (UniProt Q9ULC5) | 0.044 | 0.039 | -0.021 | 0.028 | -0.029 | -0.011 | -0.007 | 0.047 | -0.003 | 0.061 |
| ACADVL isoform 3 (UniProt P49748) | 0.008 | 0.015 | 0.035 | 0.291 (active) | 0.023 | 0.055 | 0.027 | 0.155 | 0.025 | 0.043 |
| AGPAT5 (UniProt Q9NUQ2) | 0.042 | -0.019 | -0.003 | 0.014 | 0.009 | 0.048 | 0.07 | -0.001 | -0.017 | 0.079 |
| ALDH18A1 (UniProt P54886) | 0.016 | 0.092 | 0.089 | -0.084 | -0.007 | -0.204 | -0.093 | -0.091 | -0.015 | -0.057 |
| BZW1 isoform 3 (UniProt Q7L1Q6) | 0.049 | 0.176 | -0.001 | -0.088 | 0.054 | 0.019 | 0.042 | 0.039 | -0.059 | -0.101 |
| ACADM isoform 2 (UniProt P11310) | -0.015 | 0.014 | 0.013 | 0.149 | 0.044 | 0.002 | 0.059 | -0.001 | 0.008 | 0.067 |
| ASB6 (UniProt Q9NWX5) | -0.024 | -0.603 (active) | -0.263 | -0.067 | 0.184 | -0.084 | 0.101 | -0.032 |  |  |
| ARFGEF1 (UniProt Q9Y6D6) | 0.016 | 0.025 | 0.03 | -0.03 | 0.016 | 0.015 | 0.101 | 0.051 | -0.013 | 0.043 |
| AFDN isoform 1 (UniProt P55196) | -0.008 | 0.072 | 0.002 | -0.003 | -0.136 | -0.018 | -0.082 | -0.005 |  |  |
| ATP7B (UniProt P35670) | -0.005 | 0.073 | -0.037 | 0.051 | 0.119 | 0.01 | 0.077 | -0.009 | -0.075 | -0.052 |
| APPL1 (UniProt Q9UKG1) | -0.049 | 0.162 | 0.055 | 0.012 | 0.055 | 0.016 | 0.038 | -0.029 | 0.014 | 0.003 |
| BLVRB (UniProt P30043) | 0.03 | 0.112 | 0.237 (active) | -0.031 | -0.015 | 0.072 | 0.042 | 0.014 | 0.001 | 0.056 |
| ARF4 (UniProt P18085) | -0.029 | 0.033 | 0.093 | -0.007 | 0.006 | -0.016 | 0.093 | 0.039 | -0.015 | -0.021 |
| ABHD17A isoform 2 (UniProt Q96GS6) | 0 | -0.011 | -0.028 | 0.223 | 0.035 | 0.042 | 0.017 | 0.008 | -0.068 | 0.11 |
| ATOX1 (UniProt O00244) | -0.033 | 0.307 | 0.141 | 0.068 | -0.089 | 0.074 | 0.242 | 0.112 | -0.061 | 0.024 |
| ANXA5 (UniProt P08758) | -0.012 | 0.1 | 0.06 | -0.039 | 0.009 | 0.002 | 0.013 | 0.038 | 0.022 | -0.012 |
| AKT2 (UniProt P31751) | 0.014 | 0.096 | 0.094 | 0.027 | 0.068 | -0.023 | 0.019 | 0.028 | -0.068 | 0.144 |
